Source: PubChem BioAssay (National Center for Advancing Translational Sciences (NCATS))
FUS suppressor: qHTS for Suppressors of FUS Proteinopathy: Primary screen using FUS-linked yeast assay; AID 1347120, 2019; Potency, µM (titrated, usually from 76.6 µM), usual class: activators; S. cerevisiae FUS-expressing, growth rescue, OD600, 24 h; 390,000 compounds, 0.24% hits;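 also: potency is read from the fitted curve at half-maximal effect; plate controls were DMSO vehicle for no effect and reference control for full effect; nearly all actives have a fitted effect of over 55% in size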
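Steps: raffinose overnight preculture; dilution to OD 0.005 in 2% galactose minimal medium; compound addition (concentration series); 24hr at 30C, 99% humidity; absorbance read at 600 nm.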
Abeta rescue: qHTS for compounds that reverse cellular toxicity of Amyloid beta (A-beta) peptide in yeast: Primary Screen | yeast expressing A-beta42, growth rescue, OD600, 48 h; response scale: 0% DMSO, 100% iron-clioquinol control | Potency, µM (top dose mostly 46.1 µM), actives largely listed as activators | 410,000 compounds, 0.063% hits; also: potency is read from the fitted curve at half-maximal effect; nearly all actives have a fitted effect of over 55% in size
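Yeast growth medium received pinned compounds, then yeast cells expressing toxic A-beta were added; plates incubated at 30 C for 48 hr. Growth read as absorbance at 600 nm, normalized to DMSO and equimolar FeCl3 plus clioquinol controls.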
LDHA block: qHTS assay for inhibitors of human lactate dehydrogenase | activity change, % (values are at about 110 or 230 µM) | purified LDHA, NADH/diaphorase-resazurin fluorescence; hits give low values | AID 1347041, 2019 | 480,000 compounds, 0.15% hits; in the data active = activity change below about -30%; inconclusive = mostly about -25% to -30%;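 also: plate controls were DMSO wells for no effect and wells without enzyme for full effect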
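Human LDH5 at 2 nM final in Tris HCl pH 7.4 with 0.06 mM NADH and 0.2 mM pyruvate, reacted 5 minutes at room temperature. Remaining NADH coupled via diaphorase/resazurin; resorufin fluorescence read at 0 and 20 minutes, normalized to enzyme-free and DMSO wells.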
PTHR1 ag: qHTS for PTHR1 Agonists: Primary Screen | Potency, µM (top dose mostly 115 µM), for inactives: top-dose activation, most hits filed as activators | 410,000 compounds, 0.075% hits | HEK293 GP2 PTHR1 cells, GloSensor cAMP luminescence, 1 h | Parathyroid hormone/parathyroid hormone-related peptide receptor (Homo sapiens), Q03431; also: potency is read from the fitted curve at half-maximal effect; nearly all actives have a fitted effect of over 55% in size
Target sequence (Q03431 whole entry, looked up): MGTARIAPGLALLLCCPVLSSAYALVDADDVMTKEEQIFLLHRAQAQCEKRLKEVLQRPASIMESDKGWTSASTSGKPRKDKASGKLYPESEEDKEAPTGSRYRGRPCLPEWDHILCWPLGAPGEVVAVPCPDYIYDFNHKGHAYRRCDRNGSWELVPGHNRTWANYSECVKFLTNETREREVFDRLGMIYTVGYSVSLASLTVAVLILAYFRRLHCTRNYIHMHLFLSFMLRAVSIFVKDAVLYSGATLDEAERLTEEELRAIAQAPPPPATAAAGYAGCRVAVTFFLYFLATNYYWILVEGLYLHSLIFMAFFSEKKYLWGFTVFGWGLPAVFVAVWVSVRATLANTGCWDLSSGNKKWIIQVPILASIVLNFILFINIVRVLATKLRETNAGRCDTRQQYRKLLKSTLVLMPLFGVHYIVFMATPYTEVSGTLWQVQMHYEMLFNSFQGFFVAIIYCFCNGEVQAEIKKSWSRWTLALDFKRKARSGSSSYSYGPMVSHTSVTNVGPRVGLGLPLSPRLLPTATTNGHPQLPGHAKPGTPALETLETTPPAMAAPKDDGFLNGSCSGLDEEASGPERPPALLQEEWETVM
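HEK-293-derived GP2 cells expressing PTHR1 and a GloSensor cAMP reporter, 3,000/well, plated overnight, given luciferin plus IBMX (each 0.5 mM as added) for 1 h at 37 °C, then compound for 1 h at 37 °C. Luminescence was read after 15 min at room temperature.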
TDP-43 yeast inh: qHTS of TDP-43 Inhibitors; AID 652104, 2013; Potency, µM (doses to about 46.1 µM), without a hit: at the top dose growth rescue (activation), usual class: activators; TDP-43 expressing yeast growth rescue, BacTiter-Glo, 24 h; 410,000 compounds, 1.8% hits; also: potency is read from the fitted curve at half-maximal effect; % of control where 0% means no effect; nearly all actives have a fitted effect of over 50% in size
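Growth rescue of TDP-43-toxic yeast measured as ATP luminescence (BacTiter-Glo). Cells grown to mid-log in raffinose, induced in galactose at OD600=0.02, exposed to compound 24 hr at 30 deg C.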
aSyn yeast inh: qHTS of alpha-syn Inhibitors. Yeast expressing alpha-synuclein, growth rescue, BacTiter-Glo, 24 h. 370,000 compounds, 0.14% hits. Potency, µM (doses to about 46.1 µM), for inactives: top-dose growth rescue (activation), most hits filed as activators; also: potency is read from the fitted curve at half-maximal effect; % of control where 0% means no effect; nearly all actives have a fitted effect of over 65% in size
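Rescue of yeast growth: cells expressing toxic alpha-synuclein, induced in galactose at OD600 0.02, incubated with compound 24 h at 30 C. ATP luminescence quantified growth; inhibitors of toxicity appear as activators.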
The depositor's hits bear a star; i = inactive; ? = inconclusive; nt = no result given; ! = a repeat was not active; [ ] = remark or other dose. Shown are actives, neighbours in structure and some others; about 1.9% of the full set was active somewhere. Unless noted, calls follow the shape of the dose curve; as a rule, active = well fitted curve in the direction sought with a large enough effect; inconclusive = small, poorly fitted or top-dose-only effect, or another doubt; inactive = no such curve, though single readings can be large; an effect the other way counts as inactive or inconclusive.

SMILES	FUS suppressor	Abeta rescue	LDHA block	PTHR1 ag	TDP-43 yeast inh	aSyn yeast inh
CCN(C(=O)c1nn(C)c(=O)c2ccccc12)C(C)c1ccc(F)cc1 (stereo not given)	nt	nt	-4	nt	nt	nt
COc1cc(C2C(C#N)=C(N)Oc3n[nH]c(C)c32)ccc1OCc1c(F)cccc1Cl (stereo not given)	nt	nt	-7	nt	nt	nt
C=C1C(=O)[C@]23C[C@H]1CC[C@H]2[C@]1(C)CCC[C@@](C)(C(=O)OC)[C@H]1C[C@@H]3O	i	nt	nt	nt	nt	nt
O=[N+]([O-])c1nn(-c2cccc(Cl)c2)n(O)c1=NCc1cccnc1	nt	i	-1	i	11µM*	-3%
O=C(NC1CCSc2ccccc21)c1cccc(Cl)c1 (stereo not given)	i	i	-18	-29%	5.6µM*	4%
c1ccc(-c2n[nH]c3c2CCC3)cc1	i	?	-6	i	?	7%
O=C(c1ccc(F)cc1)C1CCN(C(=O)c2c(F)cccc2F)CC1	i	?	-13	-68%	?	10%
O=c1cc(-c2c(O)c3ccccc3n(Cc3ccccc3)c2=O)[nH][nH]1	?	i	19	-17%	-3%	3%
CC(C)[C@H](NC(=O)OC(C)(C)C)c1nnc(S(=O)(=O)Cc2c(F)cccc2Cl)o1	i	i	-3	-6%[57.5 µM]	11µM*	-22%
Clc1cccc(Nc2ncnc3onc(-c4cccc(Cl)c4)c23)c1	nt	nt	1	nt	nt	nt
N#Cc1nc(-c2ccco2)oc1N1CCC(C(=O)NC2CCCCCCC2)CC1	nt	nt	7	nt	nt	nt
CC[C@@H](C)C(NC(=O)OC(C)(C)C)c1cn([C@@H](Cc2cc3ccccc3[nH]2)C(=O)N2CCN(C(=O)OC(C)(C)C)CC2)nn1 (stereo not given in full)	14µM*	i	-2	i	-3%	11%
COc1ccc(OCC(O)Cn2ccnc2C)cc1 (stereo not given)	i	i	0	10µM*	-21%	0%
CC(C)CN=C(NS(=O)(=O)c1ccccc1)C(Cl)(Cl)Cl	?	i	-3	-3%	11µM*	15%
NS(=O)(=O)c1ccc(NC(=O)COc2ncnc3ccccc23)cc1	nt	nt	-2	nt	nt	nt
COc1ccccc1CNC(=O)c1ccc(C(C)(C)C)cc1	nt	nt	-13	nt	nt	nt
O=C(Nc1nc(OCCN2CCCC2=O)cnc1/C=C\c1ccccc1)c1cc2ccccc2s1	40µM*	i	-17	i	19%	?
O=C(Nc1oc2ccccc2c(=O)c1-c1ccc(Cl)cc1)c1ccccc1	nt	nt	-1	nt	nt	nt
O=C(Nc1ccc(F)c(F)c1)c1cc(S(=O)(=O)NC2CCCC2)ccc1F	i	i	1	i	2%	nt
c1ccc(N2CCN(c3ncnc4sc5c(c34)CCC5)CC2)cc1	i	i	6	-33%	5%	-7%
O=c1c2ccccc2nnn1COc1ccc(F)cc1Cl	i	i	-5	i	-7%	1%
COc1cccc(Cc2nc3ccccc3nc2SCC(=O)N2CCCCC2C)c1 (stereo not given)	?	i	1	-22%	35µM*	nt
O=C(C1CCCC1)N1CCC(CO)(Cc2ccccc2Cl)CC1	i	?	-6	-30%	20µM*	14%
COc1ccc2c(c1)CC/C(=C/c1ccco1)C2=O	i	i	5	-22%	14µM*	-7%
Cc1ccc(C(=O)N/N=C/C=C/c2ccccc2)cc1	i	i	1	i	-23%[9.22 µM]	-3%
SMILES	FUS suppressor	Abeta rescue	LDHA block	PTHR1 ag	TDP-43 yeast inh	aSyn yeast inh
CCC12CC3CC(C1)CC(C(=O)O)(C3)C2	i	i	-3	?	14µM*	0%
COc1ccc(OC)c(CN2CCCCCC2c2cccs2)c1 (stereo not given)	nt	nt	-5	nt	nt	nt
CCCOC(=O)c1c(N)sc(C(=O)OCC)c1C	i	i	-3	-17%	7.9µM*	4%
Cc1cc(-c2ccc(C)c(S(=O)(=O)NCCc3ccccc3)c2)on1	i	i	2	-27%	?	nt
COc1ccc(NC(=O)c2ccco2)cc1NC(=O)c1ccc(OC(C)C)cc1	?	i	-9	-15%	14µM*	nt
S=c1[nH]nc(-c2cc(-c3ccccn3)nc3ccccc23)o1	i	i	-3	-9%	3.2µM*	14%
COc1ccc(S(=O)(=O)Oc2ccc(C(=S)N3CCOCC3)cc2OC)cc1	i	i	-12	-25%	?	5%
CCc1cccc(N=c2c([N+](=O)[O-])nn(-c3ccc(Cl)cc3)n2O)c1	i	i	9	-30%	7.9µM*	4%
Cc1ccc(C(=O)Cn2nc(C)c([N+](=O)[O-])c2C)c(C)c1	i	i	1	-11%	20%	2%
O=C(CCNS(=O)(=O)c1ccc(Br)s1)N1CCN(c2ccccc2)CC1	i	i	-5	-18%	18µM*	?
COc1cccc(CN(C(=O)c2oc3c(C)c(C)ccc3c2C)C2CCS(=O)(=O)C2)c1 (stereo not given)	nt	nt	1	nt	nt	nt
Cc1nc2c(OCc3ccc(C(F)(F)F)cc3)cccn2c1N(C)C(=O)CCC1CCCC1	22µM*	i	4	-82%	-75%	-41%
Cn1c(CNc2ccccc2)c(C#N)c2ccccc21	nt	nt	5	nt	nt	nt
CSc1ccccc1C(=O)NCCS(=O)(=O)N1CCN(c2ccc(F)cc2)CC1	i	i	0	-27%	14%	-7%
Cc1ccc(C)c(CN2C(=O)c3ccccc3S(=O)c3ccc(C(=O)N4CCN(c5cccc(Cl)c5)CC4)cc32)c1 (stereo not given)	10µM*	i	2	-27%	-30%	nt
COc1ccc(CNC(=O)C(c2ccc(C)cc2)N(Cc2cccs2)C(=O)c2ccc3c(c2)OCCO3)cc1 (stereo not given)	5µM*	i	2	i	-23%	-6%
CCN(c1ccccc1)c1cc(C)nc2ncnn12	i	i	-9	i	10%	-4%
CCn1cnc2c1c(=O)n(CC(=O)Nc1ccc(OC(F)(F)F)cc1)c(=O)n2Cc1ccccc1	nt	nt	12	nt	nt	nt
Cc1ccc(S(=O)(=O)c2cc3c(=O)n4ccccc4nc3n(Cc3ccco3)c2=N)cc1	14µM*	i	6	2%[57.5 µM]	-18%	-3%
Cc1ccccc1Cn1c(N2CCC(C(=O)N3CCCC3)CC2)nc2ccccc21	nt	nt	11	nt	nt	nt
O=C(O)c1nn(CCOc2ccc(Br)cc2)c(=O)c2ccccc12	i	i	-4	-7%	13µM*	4%
CCOC(=O)c1cc(-c2ccc(OC)cc2)n(CCC(=O)NCCc2ccccc2)c1C	?	i	1	i	32µM*	nt
CCCCCCOc1ccc(C(=O)O)cc1C#N	nt	i	1	i	22µM*	-17%
Cc1ccc(Cl)cc1N1CCN(C(=O)C2(S(=O)(=O)c3ccc(Cl)cc3)CC2)CC1	i	i	-4	-14%	25%	8%
COc1cccc(C2=CC(=O)C[C@H](c3ccc(F)cc3)C2)c1	i	i	-12	-49%	?	1%
